Pf growth 48h: Primary qHTS for delayed death inhibitors of the malarial parasite plastid, 48 hour incubation | P. falciparum luciferase growth in erythrocytes, 48 h | Potency, µM (doses to about 28.7 µM), inactives show at the highest dose activity change, negative = inhibition, actives largely listed as inhibitors | 310,000 compounds, 5.9% hits
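Parasite viability was followed by luminescence of a genomically integrated firefly luciferase. Cultures held 0.1% parasitemia at 2% hematocrit (final), incubated under 5% CO2 at 37 C.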
HCV inhibitor: qHTS Assay for Inhibitors of Hepatitis C Virus (HCV). Huh7.5.1 HCVcc-Cre infection, luciferase reporter, 44 h. Potency, µM (series often up to 41.8 µM), inactives show at the highest dose activity change, negative = inhibition, usual class: inhibitors. 340,000 compounds, 3.4% hits
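Luciferase read-out (15 sec integration) after a 15 min room-temperature substrate step quantifies HCVcc-Cre infection. Cells, 1,000 per well, had compound added 4 h post-plating, then virus at ~0.5 moi, and were cultured 44 h.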
AMA1 RON2 block: qHTS for Inhibitors of AMA1-RON; Towards Development of Antimalarial Drug Lead: Primary Screen | AID 720542, 2013 | Potency, µM (doses to about 58.2 µM), for the others: at the highest dose activity change, negative = inhibition, hits mostly inhibitors | 360,000 compounds, 0.2% hits | AlphaScreen AMA1-biotinylated RON2 peptide binding;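 further: 0% = vehicle wells and -100% = peptide control; nearly all actives have a fitted effect of over 45% in size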
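AMA1 (3D7) with his tag at 25 nM final met compounds first, then biotinylated RON2 peptide at 25 nM; detection used donor plus acceptor beads, 10 µg/mL apiece, read by AlphaScreen after 30 min at room temperature.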
Pf growth 96h: Primary qHTS for delayed death inhibitors of the malarial parasite plastid, 96 hour incubation. 320,000 compounds, 6.9% hits. AID 504834, 2011. P. falciparum luciferase reporter growth, 96 h. Potency, µM (highest dose often 28.7 µM), for inactives: top-dose activity change, negative = inhibition, actives largely listed as inhibitors
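Erythrocytes infected with luciferase-expressing P. falciparum were dispensed at 2% hematocrit and 0.05% parasitemia (final), then incubated with compounds 96 hours at 37 C in 5% CO2. Luminescence after detection reagent addition reported growth.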
The depositor's hits bear a star; [ ] = remark or other dose. Most compounds without a hit are left out; they make up all but 11% or so of the library. The call rests on the fitted dose curve; in most records, active means well fitted curve in the direction sought with a large enough effect; inconclusive means small, poorly fitted or top-dose-only effect, or another doubt; inactive means no such curve, though single readings can be large; an effect the other way counts as inactive or inconclusive. Unless noted, on the % scale 0 is the no-effect control and ±100 the full control effect; potency means the concentration at half of the fitted maximal effect.

Results for CC[C@]12c3[nH]c4ccccc4c3CCN1C(=O)C(CC(=O)NCC13CC4CC(CC(C4)C1)C3)C[C@@H]2C(=O)N1CCN(C(=O)c2ccco2)CC1 (some centres undefined) ?
HCV inhibitor: 11µM*; AMA1 RON2 block: -19%

Results for COC(=O)COc1cccc(NC(=O)c2cccc(C)c2)c1 ?
Pf growth 48h: 10%; HCV inhibitor: -10%; AMA1 RON2 block: 6%; Pf growth 96h: 10µM*

What do the screens show for `COc1ccc(CN(C(=O)c2nsc(Cl)c2Cl)C(C(=O)NC2CCCC2)c2ccc(C)cc2)cc1` (centres undefined)?
Pf growth 48h: inconclusive; HCV inhibitor: inconclusive; AMA1 RON2 block: -8%; Pf growth 96h: 10µM*

Results for COC(=O)Cn1ncc2c3ccccc3n(Cc3ccccc3)c2c1=O ?
Pf growth 48h: inconclusive; HCV inhibitor: -22%; AMA1 RON2 block: -14%; Pf growth 96h: 5.2µM*

What do the screens show for `O=C(Nc1ccc(Oc2cccc(C(F)(F)F)c2)nc1)c1ccccc1`?
Pf growth 48h: 10µM*; HCV inhibitor: inconclusive; AMA1 RON2 block: -15%; Pf growth 96h: 15µM*

How did Cc1ccc[n+](C(C)C(=O)c2ccc(-c3ccccc3)cc2)c1 (centres undefined) do in these assays?
Pf growth 48h: inconclusive; HCV inhibitor: -23%; AMA1 RON2 block: -1%; Pf growth 96h: inconclusive

How did Cc1ccc(NS(=O)(=O)c2ccc3c(c2)NC(=O)CO3)cc1C do in these assays?
Pf growth 48h: 18%; HCV inhibitor: -14%; AMA1 RON2 block: -5%; Pf growth 96h: 9.3µM*

What do the screens show for `COc1ccc(C(=O)N2CCCC(N3CCN(c4ccccc4F)CC3)C2)c(OC)n1` (centres undefined)?
Pf growth 48h: -3%; HCV inhibitor: inconclusive; AMA1 RON2 block: 3%; Pf growth 96h: 13µM*

How did Nc1nc(N)nc(-c2cc([N+](=O)[O-])ccc2O)n1 do in these assays?
Pf growth 48h: -17%; HCV inhibitor: -17%; AMA1 RON2 block: 68%; Pf growth 96h: 2.1µM*

How did CC(=O)Nc1ccc(OS(=O)(=O)c2ccc([N+](=O)[O-])cc2)cc1 do in these assays?
Pf growth 48h: 13µM*; HCV inhibitor: -6%; AMA1 RON2 block: -3%; Pf growth 96h: 1%

What do the screens show for `COc1ccc(C2=NOC3(CC(=O)N(c4ccc(C)cc4)C3=O)C2)c(OC)c1` (centres undefined)?
Pf growth 48h: 9%; HCV inhibitor: 9%; AMA1 RON2 block: -2%; Pf growth 96h: 8%[5.75 µM]

How did O=C(c1cccnc1)C1Cc2ccccc2C1=O (centres undefined) do in these assays?
Pf growth 48h: inconclusive; HCV inhibitor: 14%; AMA1 RON2 block: 8%; Pf growth 96h: 7.4µM*

How did Cc1ccc(-n2cc(CN(C)Cc3ncc[nH]3)c(-c3cccc(C)c3)n2)cc1 do in these assays?
Pf growth 48h: 2.6µM*; HCV inhibitor: inconclusive; AMA1 RON2 block: 2%; Pf growth 96h: 0%

How did COc1ccc(C)cc1NC(=O)C(NC(=O)c1cc(OC)c(OC)c(OC)c1)C(C)C (centres undefined) do in these assays?
Pf growth 48h: -35%; HCV inhibitor: inconclusive; AMA1 RON2 block: -5%; Pf growth 96h: 13µM*

Results for O=C(NCCc1ccccc1)c1ccc(NCC2CCCO2)c([N+](=O)[O-])c1 (centres undefined) ?
Pf growth 48h: 87%; HCV inhibitor: -10%; AMA1 RON2 block: -9%; Pf growth 96h: 27%

Results for CC1CCCC2(C1)NC(=S)N(c1ccccc1)N2 (centres undefined) ?
Pf growth 48h: 39%; HCV inhibitor: 9%; AMA1 RON2 block: 3%; Pf growth 96h: 66%

Results for COc1ccc(CNc2ncnc3sccc23)cc1OC ?
Pf growth 48h: -20%; HCV inhibitor: 6.3µM*; AMA1 RON2 block: 3%; Pf growth 96h: -13%

What do the screens show for `CCc1ccc(NC(=O)Cn2cnc([N+](=O)[O-])c2)cc1`?
Pf growth 48h: 15%; HCV inhibitor: -3%; AMA1 RON2 block: 1%; Pf growth 96h: 211%

What do the screens show for `CC(=O)Nc1ccc(NC(=O)c2ccc(OCc3c(C)noc3C)cc2)cc1`?
HCV inhibitor: 2%; AMA1 RON2 block: 2%

Results for O=C(Nc1nnc(C2CC2)o1)c1ccc(S(=O)(=O)N2CCCc3ccccc32)cc1 ?
HCV inhibitor: -12%; AMA1 RON2 block: 60%; Pf growth 96h: inconclusive

How did CCCOC(=O)c1cccc(Nc2nc(-c3cccnc3)nc3ccccc23)c1 do in these assays?
Pf growth 48h: 9.3µM*; HCV inhibitor: inconclusive; AMA1 RON2 block: 6%; Pf growth 96h: 0%

How did O=C(N/N=C(\c1ccccc1)c1ccccn1)c1ccccc1Cl do in these assays?
Pf growth 48h: 2.3µM*; HCV inhibitor: inconclusive; AMA1 RON2 block: 60%; Pf growth 96h: 2.6µM*

How did CCN(c1ccccc1)S(=O)(=O)c1ccc(NCC2COc3ccccc3O2)nc1 (centres undefined) do in these assays?
Pf growth 48h: 78%; HCV inhibitor: 11µM*; AMA1 RON2 block: 30%; Pf growth 96h: inconclusive

How did O=C(CN1CCN(c2ncc(C(F)(F)F)cc2Cl)CC1)N1CCN(c2ncc(C(F)(F)F)cc2Cl)CC1 do in these assays?
HCV inhibitor: inconclusive; AMA1 RON2 block: 34%; Pf growth 96h: 12µM*

How did COc1ccc(NC(=O)c2sccc2SCc2cccc(C(F)(F)F)c2)cc1 do in these assays?
Pf growth 48h: inconclusive; HCV inhibitor: inconclusive; AMA1 RON2 block: 22%; Pf growth 96h: inconclusive

How did Clc1ccc(C2=NCCN2)cc1 do in these assays?
Pf growth 48h: -29%; HCV inhibitor: 12%; AMA1 RON2 block: -2%; Pf growth 96h: 1%

What do the screens show for `O=[N+]([O-])c1ccc(-c2nc(Nc3cccc(O)c3)c3ccccc3n2)cc1`?
Pf growth 48h: inconclusive; HCV inhibitor: 6.3µM*; AMA1 RON2 block: -11%; Pf growth 96h: 98%

How did COc1cc(Cl)c(C)cc1NC(=O)c1cc(S(=O)(=O)N(C)C)ccc1N1CCCC1 do in these assays?
Pf growth 48h: 4.7µM*; HCV inhibitor: inconclusive; AMA1 RON2 block: -10%[11.6 µM]; Pf growth 96h: 2.3µM*

How did CCOC(=O)c1sc2nc(CC(=O)OC)nc(NCCN(CC)CC)c2c1C do in these assays?
HCV inhibitor: 11µM*; AMA1 RON2 block: -18%; Pf growth 96h: inconclusive

Results for O=C(Cn1c(=O)oc2ccccc21)N1CCOCC1 ?
Pf growth 48h: 6%; HCV inhibitor: 12%; AMA1 RON2 block: -5%; Pf growth 96h: 32%

What do the screens show for `CC(C)Cc1nnc(NC(=O)C2=COCCO2)s1`?
Pf growth 48h: 267%; HCV inhibitor: 9%; AMA1 RON2 block: -1%; Pf growth 96h: 268%
